Records with an inconclusive call do not appear. Entries that show only a call come without a potency. Activity calls are given as the source filed them. Calls follow the shape of the dose curve; as a rule, active = well fitted inhibition curve with a large enough effect in the repeat runs; inconclusive = weak or mixed curves; inactive = flat fitted curve, though single readings scatter.
Potency is read from the fitted curve at half-maximal effect.

Sequence of Cytochrome P450 2D6 (Homo sapiens) (P10635 whole entry, looked up): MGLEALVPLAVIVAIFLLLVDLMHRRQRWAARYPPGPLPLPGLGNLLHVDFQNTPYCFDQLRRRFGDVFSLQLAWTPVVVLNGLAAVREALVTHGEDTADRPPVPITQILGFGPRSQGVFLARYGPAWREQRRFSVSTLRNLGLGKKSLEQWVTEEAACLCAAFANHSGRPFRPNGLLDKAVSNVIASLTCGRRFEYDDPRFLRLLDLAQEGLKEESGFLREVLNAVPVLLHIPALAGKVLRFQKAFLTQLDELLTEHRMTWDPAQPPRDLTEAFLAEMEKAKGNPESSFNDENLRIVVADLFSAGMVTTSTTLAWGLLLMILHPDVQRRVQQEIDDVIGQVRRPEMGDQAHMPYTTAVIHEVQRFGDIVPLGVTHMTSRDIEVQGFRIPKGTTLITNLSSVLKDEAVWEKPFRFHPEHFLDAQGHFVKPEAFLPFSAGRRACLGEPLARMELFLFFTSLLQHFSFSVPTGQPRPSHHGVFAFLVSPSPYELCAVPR

The experiment concerns the target Cytochrome P450 2D6 (Homo sapiens) (UniProt P10635). As to the kind of experiment: Cytochrome P450 family 2 subfamily D member 6 (CYP2D6) small molecule antagonists: luciferase biochemical (cell-free) qHTS assay (AID 1645840). Also: nearly all actives have a fitted effect of over 55% in size. To be noted: P450-Glo CYP2D6 enzyme, luciferin luminescence, 1 h; series mostly up to 57.4 µM. Here is the method:
National Center for Advancing Translational Sciences [NCATS] Assay Overview: Cytochrome P450 (CYP) enzymes are membrane-bound hemeproteins that play a key role in metabolism of drugs and xenobiotics. Assaying the effect of chemicals on CYP isozymes is useful to minimize the adverse drug reactions and toxicities in drug development process. Chemical compounds were tested for their effect on CYP enzyme activities by using P450-Glo (TM) screening systems (Promega Corporation, Madison, WI). These systems provide a luminescent method containing proluciferin substrates and are converted to luciferin products by CYP isozymes. The luciferin products formed are detected with a luciferin detection reagent, and the amount of light produced is proportional to CYP activity. P450-Glo (TM) CYP2D6 screening system (Catalog. No. V9890) was used to detect the compounds that interfere in CYP2D6 activity.
Assay Protocol Summary: Two ul of enzyme-substrate mix was dispensed into medium binding white/solid 1536-well plates (Greiner Bio-One North America Inc., Monroe, NC) using a Flying Reagent Dispenser (FRD, Aurora Discovery, San Diego, CA). […] The assay plates were incubated at room temperature for 10 min. Then 2 ul of NADPH regeneration solution was added to each well of the assay plates using an FRD and incubated at room temperature for 1 h. The reaction was stopped by adding 4 ul of detection reagent using an FRD and after 20 min incubation at room temperature, the luminescence signal was measured using a ViewLux plate reader (Perkin Elmer, Shelton, CT). Data were expressed as relative luminescence units.
(In general: In qHTS, concentration-response curves come from the screen itself.)
Consider `COc1ccc2[nH]c3c(-c4cccc5ccccc45)nccc3c2c1`, for which the Potency is 0.0151 µM (active).
The figure for `COC(=O)[C@@]1(c2ccc(C)cc2)C[C@H]1CN1CCC(O)(c2ccccc2)CC1` is 2.68 µM (active).
As to `Cc1cc(OCc2nnc(SC3CCCC3)n2-c2cccnc2)ccc1-c1ccc(S(C)(=O)=O)cc1`, the Potency entry was “inactive”.
Then `Cc1cccc(Oc2cnc(=O)[nH]c2)c1`, with “inactive”.
With `CS(=O)(=O)N1CCC(NC(=O)c2[nH]ncc2NC(=O)c2c(Cl)cccc2Cl)CC1`, the Potency entry is “inactive”.
For `COc1ncc2cc(C(=O)Nc3cc(C(=O)NCc4cccc(Cl)c4)ccc3Cl)c(=O)[nH]c2n1`, the Potency result is “inactive”.
The figure for `COc1cc2nc(N3CCCC3)nc(NCCCCCN3CCCC3)c2cc1OC` is 4.77 µM (active).
The figure for `Cc1cccc(-c2[nH]c(Cc3cccc(C(N)=O)c3)nc2-c2ccc3nccnc3c2)n1` is 13.5 µM (active).
`Cc1cc(C(=O)N2CCCCc3ccccc32)ccc1CNC(=O)N1CCC[C@H]1C(=O)N(C)C`: the Potency result was “inactive”.
Then `Cc1noc(-c2ccc(-c3ccc(CC(=O)O)cc3)cc2)c1NC(=O)O[C@H](C)c1ccccc1`, with “inactive”.
Then `CCN1CCN(Cc2ccc(NC(=O)c3ccc(C)c(/C=C/c4cnc5[nH]ccc5c4OC)c3)cc2C(F)(F)F)CC1`, with 6.74 µM (active); and `COc1cc2ncnc(Nc3cccc(O)c3)c2cc1OC`, with “inactive”.
Then `CC(C)c1nc(-c2ccc(NC(=O)Nc3cccc(C(F)(F)F)c3)c3ccccc23)c2c(N)nccn12`, with 0.0674 µM (active); and `CC(C)C(CO)Nc1nc(Nc2cc(N)cc(Cl)c2)c2ncn(C(C)C)c2n1` (stereo not given), with 23.9 µM (active); and `CC[C@@H](N)CNc1ccnc(-c2cc(-c3cnn(C)c3)ccc2O)n1`, with 9.52 µM (active).
Take `COc1cc(N)c(Cl)cc1C(=O)NC[C@@H]1CCN2CCC[C@@H]12`: the Potency was 10.7 µM (active).
Then `COc1cc(Br)c(S(=O)(=O)Nc2ccc(C(F)(F)F)c(O[C@@H]3CCN(C)C3)c2)cc1OC`, with 23.9 µM (active); and `CS(=O)(=O)NCC1CCC(Nc2nc3c(s2)CCSc2ccccc2-3)CC1` (stereo not given), with 10.7 µM (active); and `CCOC(=O)Nc1cc(-c2ccc(C)c(NS(C)(=O)=O)c2)nn2c(C)nnc12`, with “inactive”.
The entry for `CC1CCN(C(=O)CC#N)CC1N(C)c1ncnc2[nH]ccc12` (stereo not given) is “inactive”; for `COc1ccc(-c2ccc3c(N4CCOCC4)nc(N4CC(C)OC(C)C4)nc3n2)cc1CO` (stereo not given) it is “inactive”; for `C[C@@H](O)[C@H](NC(=O)c1ccc(C#Cc2ccc(CN3CCOCC3)cc2)cc1)C(=O)NO` it is “inactive”.
The entry for `C[C@@H]1CN(Cc2ncccn2)C[C@H]1c1nc2c(cnn2C2CCOCC2)c(=O)[nH]1` is “inactive”.
With `O=C(NCc1cccc(O)c1)Nc1nc(-c2ccncc2)cs1`, the Potency is 0.849 µM (active).
Then `CCOCCn1nc(CC)c2nc(N3CCC(C(=O)O)CC3)nc(Nc3cc(C)ccn3)c21`, with “inactive”.
`O=C1CC2(CCCC2)[C@H](O)C(=O)N1CCCCN1CCN(c2ncccn2)CC1`: the Potency was 12 µM (active).
`COc1cc(Nc2nc3ccccc3nc2NS(=O)(=O)c2ccc(NC(=O)c3ccc(OC)c(C)c3)cc2)cc(OC)c1`: the Potency result is “inactive”.
The figure for `CCCC(=O)C1CCN(c2ncnc3c2CN(C(=O)c2ccc(-c4ccccc4)cc2)CC3)CC1` is 21.3 µM (active); for `CCNC(=O)Nc1ccc(-c2nc3c(c(N4CCOC[C@@H]4C)n2)CCN(c2ncccn2)C3)cc1` it is 10.7 µM (active); for `CN(C)C1CCN(C(=O)c2ccc(NC(=O)Nc3ccc(-c4nc(N5CCOCC5)nc(N5CCOCC5)n4)cc3)cc2)CC1` it is “inactive”.
The figure for `COc1cc(O)c([C@@H](CC(=O)N2CC(C)CC(C)C2)c2ccc3c(c2)OCO3)c(OC)c1` (stereo not given in full) is 19 µM (active); for `Cn1ncnc1COc1nn2c(-c3cc(F)ccc3F)nnc2cc1C(C)(C)C` it is “inactive”; for `Cc1ccc(-c2c(C(=O)CF)n(CCCO)c3ncnc(N)c23)cc1` it is “inactive”.
As to `CCN1CCN(Cc2ccc(NC(=O)c3ccc(C)c(NC(=O)c4cncc(-c5cccs5)c4)c3)cc2C(F)(F)F)CC1`, the Potency is 3.38 µM (active).
On to `CNC(=O)c1cc(Oc2ccc3nc(N[C@@H]4CCCC[C@H]4O)sc3c2)ccn1`, for which the Potency was 16.9 µM (active).
The figure for `N#Cc1ccc(C(=O)N2CCC3(CC2)N=C(N)c2c(F)ccc(F)c2N3)cn1` is 15.1 µM (active).
The entry for `CCO[C@@H]1OC(=O)C[C@@H]1NC(=O)[C@@H]1CCCN1C(=O)[C@@H](NC(=O)c1ccc(N)c(Cl)c1)C(C)(C)C` is “inactive”; for `Cc1cc(C(=O)Nc2cccc(C(=O)Nc3cccc(C(F)(F)F)c3)c2)on1` it is “inactive”.
The entry for `COc1ccc([C@H]2CNC(=O)C2)cc1OC1CCCC1` is “inactive”.
For the compound `Cc1cc(C(=O)N2Cc3cnn(C)c3Nc3ccccc32)ccc1CNC(=O)N1CCC[C@H]1C(=S)N1CCCN(C)CC1`, the Potency result was “inactive”.
